Hit rate of the full screen: of about 2,300 compounds, about 350 (15%) were called active. Only a sample is shown. Potency and affinity values are given separately. A number with no mark means an inactive call. The rule behind the calls is not given here.
Test: HepG2 cell cytotoxicity, dose response, cytotoxicity control for non-replicating M. tuberculosis project (AID 489018);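 note: HepG2 human liver cells; 100% = vehicle-treated cells and 0% = background signal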
Conditions: series mostly up to 20 µM; viability: at the top concentration
In the case of `S=C1SCN(Cc2ccco2)CN1Cc1ccco1`, the “viability” value is reported as 90.5%. For `CN(C)S(=O)(=O)c1ccc(C(=O)Oc2ccccc2)cc1`, the “viability” value was 91%. In the case of `CCC(C)[C@H]1CN=C(N)N1CCc1cccc2ccccc12` (stereo not given in full), the “viability” value is reported as 85.5%. In the case of `Cc1cc(-c2c(C)[nH]n(-c3ccccc3)c2=O)n[nH]1`, the “viability” value is reported as 72.7%. In the case of `COc1ccc2oc(=O)c(/C(C)=N/NC(=O)c3ccncc3)cc2c1`, the “viability” value is reported as 104%. In the case of `C/C(=N\Nc1nc2ccccc2nc1C)c1ccccc1O`, the “viability” value is reported as 91.6%. For `N=c1oc2ccc(Cl)cc2cc1C(=O)NC1CCCCCC1`, the “viability” value was 87.9%. For `O=C(Oc1ccc(F)cc1)c1ccc2c(=O)n3c(nc2c1)CCC3`, the “viability” value was 96.7%. For `Cc1ccc(-c2nnc(SCC#CCOC(=O)c3ccco3)o2)cc1`, the “viability” value was 104%. With `CCOC(=O)C1=C(C)C/C(=N\NC(=O)c2ccccc2O)CC1` the “viability” value was 81.2%. In the case of `Cc1cc(C)nc(Sc2ncnc(N)c2[N+](=O)[O-])n1`, the “viability” value is reported as 80.1%. In the case of `Oc1ccccc1-c1nnc(COc2ccccc2)o1`, the “viability” value is reported as 89.6%. With `CNC(=O)COC(=O)c1ccc(-c2nc3ccccc3s2)s1` the “viability” value was 91.7%. For `CC(C)N1CCc2c(sc(NC(=O)CCS(=O)(=O)c3ccccc3)c2C#N)C1`, the “viability” value was 104%. For `CCCCNC(=O)Nc1nnc(-c2ccc(OCC)cc2)o1`, the “viability” value was 100%. With `Cc1ccc(CCC(=O)Nc2ccc(C)c(C)c2)o1` the “viability” value was 97.3%. With `Cc1ccc(C(=O)Nc2nnc(C3=COCCO3)o2)cc1C` the “viability” value was 87.5%. For `C/C(=C\C(=O)c1ccc(Br)cc1)NNC(=O)c1ccccc1`, the “viability” value was 70.2%. In the case of `Cc1n[nH]c(=S)n1/N=C/c1ccc(OCc2ccc(Cl)cc2Cl)cc1`, the “viability” value is reported as 103%. For `O=C(O)c1ccccc1-c1ccccc1C(=O)Nc1nc2ccccc2s1`, the “viability” value was 105% [at 5 µM]. With `CC(C)(C)c1csc(NC(=O)c2ccccc2O)n1` the “viability” value was 82.3%. With `Cc1ccc2c(c1)C(=O)C(=O)N2CCCOc1ccccc1` the “viability” value was 108%. In the case of `CCCn1c(NC(=O)c2ccc([N+](=O)[O-])o2)nc2ccccc21`, the “viability” value is reported as 91.1%. In the case of `COC(=O)c1ccc(C(=O)NC2CCCc3c2cnn3-c2cc(F)cc(F)c2)nc1` (stereo not given), the “viability” value is reported as 74%. With `O=C(COC(=O)c1cccc(C(F)(F)F)c1)NCc1ccccc1` the “viability” value was 99.9%. In the case of `COC(=O)C1=C(C)N(CC2CC2)C(=NCc2cccc(Cl)c2)N[C@H]1c1ccccc1`, the “viability” value is reported as 76.5%. With `CCOC(=O)COc1cc(N)c(Cl)cc1Cl` the “viability” value was 80.8%. For `CC(C)C1O/C(=N/C(=O)Nc2ccc(Cl)c(Cl)c2)NC1=O` (stereo not given), the “viability” value was 95.4%. With `O=c1c2ccccc2sn1-c1ccccc1` the “viability” value was 93.9%. For `COC(=O)COc1ccc2cc(-c3ccc(OC)cc3)c(=O)oc2c1`, the “viability” value was 105%. In the case of `CC(C)(C)NC(=O)C(=O)NNC(=O)c1ccc(C(C)(C)C)cc1`, the “viability” value is reported as 88.5%. With `C#CCSc1nnc(-c2cccc3ccccc23)o1` the “viability” value was 85.7%. With `O=C(COC(=O)CCc1c[nH]c2ccccc12)NCc1ccc2c(c1)OCO2` the “viability” value was 109%. For `O=C(COC(=O)CCc1c[nH]c2ccccc12)NCc1ccc(Cl)cc1`, the “viability” value was 108%. For `N#Cc1ccc(COC(=O)CCc2c[nH]c3ccccc23)cc1`, the “viability” value was 108%. With `COc1ccc(OC(=O)CCc2c[nH]c3ccccc23)cc1` the “viability” value was 103%. With `CCc1ccc(NC(=O)C(=O)NNC(=O)COc2cccc(OC)c2)cc1` the “viability” value was 111%. In the case of `O=C(NNc1nc2cc3c(cc2s1)OCCO3)c1ccccc1`, the “viability” value is reported as 98.9%. With `O=[N+]([O-])c1ccc(CNc2cccc(Cl)c2)s1` the “viability” value was 98.3%. With `CC1=NN(C(=O)c2csc(C)c2C)C(O)(C(F)(F)F)C1` (stereo not given) the “viability” value was 98%. With `CCOCC(=O)Nc1nc2ccc(C)cc2s1` the “viability” value was 87.5%. With `CCN(CC)CCSc1nnc2c3cc(C)ccc3n(Cc3ccccc3)c2n1` the “viability” value was 94% [at 5 µM]. With `O=C(Nc1nc2ccccc2n1CCN1CCCC1)C1CCCCC1` the “viability” value was 105%. With `O=C(Nc1nc2ccccc2n1CCN1CCCC1)c1ccc(Cl)cc1` the “viability” value was 97.8% [at 5 µM]. With `Cc1cccc(NC(=O)COC(=O)CCc2c[nH]c3ccccc23)c1` the “viability” value was 100%. For `O=C(COC(=O)c1ccccc1Cl)NCCC1=CCCCC1`, the “viability” value was 106% [at 5 µM]. For `O=c1cc2[nH]c3ccccc3c(=O)n2nc1-c1ccccc1`, the “viability” value was 96.7%. In the case of `CC1CC(C)CN(C(=O)COC(=O)c2ccc([N+](=O)[O-])o2)C1` (stereo not given), the “viability” value is reported as 98.8%. For `COc1ccc(S(=O)(=O)NCc2ccc3c(c2)cc(C)n3C)cc1`, the “viability” value was 105%. In the case of `COc1ccc(CCCC(=O)NCc2ccccc2)cc1C`, the “viability” value is reported as 104%. In the case of `COC(=O)COc1ccc2c(-c3ccc(OC)cc3)cc(=O)oc2c1`, the “viability” value is reported as 105%. In the case of `C=C1CCC[C@]2(C)C[C@H]3OC(=O)C(CNC(C)CCCC(C)C)[C@H]3CC12` (stereo not given in full), the “viability” value is reported as 84.6%. For `O=C(Oc1ccccc1Cl)c1ccc2c(=O)n3c(nc2c1)CCC3`, the “viability” value was 96.1%. With `CC(/C=C/c1cccc([N+](=O)[O-])c1)=N\NC(=O)c1ccncc1` the “viability” value was 92.2%. In the case of `COC(=O)COc1cccc(/C=N/NC(=O)CCSc2ccccc2)c1`, the “viability” value is reported as 99.2% [at 5 µM]. With `Cc1occc1C(=O)N/N=C/c1ccc[nH]1` the “viability” value was 94.7%. In the case of `Cc1occc1C(=O)N/N=C/C(Br)=C\c1ccccc1`, the “viability” value is reported as 73.8%. With `O=C(N/N=C/c1ccc[nH]1)c1ccc2c(c1)OCO2` the “viability” value was 94.7% [at 5 µM]. For `O=C(N/N=C\c1ccccc1OCc1ccccc1)c1ccco1`, the “viability” value was 106%. In the case of `C/C(=N\NC(=O)c1cccs1)c1ccc2c(c1)OCO2`, the “viability” value is reported as 86.2%.

From PubChem BioAssay AID489018 (Southern Research Specialized Biocontainment Screening …, 2010)
